Laboratory results as given in PubChem BioAssay (NCATS).

Assay: qHTS profiling of the MIPE4 collection as inhibitors of Plasmodium falciparum (DD2) proliferation (AID 743345)
Details: P. falciparum Dd2 in erythrocytes, SYBR Green DNA, 72 h; at 28.5 µM (top of the series) unless noted
Outline: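 Erythrocytes infected with P. falciparum (0.3% parasitemia, 2.5% hematocrit) incubated with compounds 72 h at 37 C, 5% CO2. Lysis with saponin/Triton buffer containing SYBR Green I, overnight at room temperature in the dark; DNA fluorescence (485/535 nm) normalised to 0.29 uM artemisinin and DMSO.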
`CC(C)OC(=O)C(C(=O)OC(C)C)=C1SC=CS1` gave a parasite growth remaining, % of DMSO control (lower = more inhibition) of 117%. For `CCOC(=O)[C@H](CCc1ccccc1)N[C@H]1CCc2ccccc2N(CC(=O)O)C1=O`, the parasite growth remaining, % of DMSO control (lower = more inhibition) was 9.11%. In the case of `S=P(N1CC1)(N1CC1)N1CC1`, the parasite growth remaining, % of DMSO control (lower = more inhibition) is reported as 24.7%. Work on `Nc1nc(F)nc2c1ncn2[C@@H]1O[C@H](CO)[C@@H](O)[C@@H]1O` yielded a parasite growth remaining, % of DMSO control (lower = more inhibition) of 19.5%. `CNS(=O)(=O)CCc1ccc2[nH]cc(C3CCN(C)CC3)c2c1` showed a parasite growth remaining, % of DMSO control (lower = more inhibition) of 87.2%. With `CC1CC2C3CCC4=CC(=O)C=C[C@]4(C)[C@@]3(F)[C@@H](O)C[C@]2(C)[C@@]1(O)C(=O)CO` (some centres not stated) the parasite growth remaining, % of DMSO control (lower = more inhibition) was 90.6%. Work on `Nc1nc(=S)c2[nH]cnc2[nH]1` yielded a parasite growth remaining, % of DMSO control (lower = more inhibition) of 101%. `Cc1nnc(NS(=O)(=O)c2ccc(N)cc2)s1` gave a parasite growth remaining, % of DMSO control (lower = more inhibition) of 17.6%. `O=S(=O)(O)CCS` gave a parasite growth remaining, % of DMSO control (lower = more inhibition) of 108%. In the case of `CCCCc1oc2ccc(NS(C)(=O)=O)cc2c1C(=O)c1ccc(OCCCN(CCCC)CCCC)cc1`, the parasite growth remaining, % of DMSO control (lower = more inhibition) is reported as 6.73%. Compound `O=C(NCC1CN(c2ccc(N3CCOCC3=O)cc2)C(=O)O1)c1ccc(Cl)s1` (configuration not stated) has a parasite growth remaining, % of DMSO control (lower = more inhibition) of 94.4%. `NC(=O)N1c2ccccc2CC(=O)c2ccccc21` showed a parasite growth remaining, % of DMSO control (lower = more inhibition) of 96.7%. `Cc1onc(-c2ccccc2Cl)c1C(=O)N[C@@H]1C(=O)N2[C@@H]1SC(C)(C)[C@@H]2C(=O)O` gave a parasite growth remaining, % of DMSO control (lower = more inhibition) of 94.6%. For `Cc1cccc(Nc2ccncc2S(=O)(=O)NC(=O)NC(C)C)c1`, the parasite growth remaining, % of DMSO control (lower = more inhibition) was 104%. In the case of `CCn1cc(C(=O)O)c(=O)c2cc(F)c(N3CCN(C)CC3)cc21`, the parasite growth remaining, % of DMSO control (lower = more inhibition) is reported as 70.5%. Work on `CCCc1nc(C)c2c(=O)[nH]c(-c3cc(S(=O)(=O)N4CCN(CC)CC4)ccc3OCC)nn12` yielded a parasite growth remaining, % of DMSO control (lower = more inhibition) of 12.3%. In the case of `O[C@@H](CNC[C@H](O)[C@H]1CCc2cc(F)ccc2O1)[C@@H]1CCc2cc(F)ccc2O1`, the parasite growth remaining, % of DMSO control (lower = more inhibition) is reported as 8.23%.
